Assay results published in PubChem BioAssay (NCATS).
Several values for one entry are separate records, joined by “and”; a condition that tells them apart may be missing. Identical values can stand only once. Results filed as inconclusive are left out. Unmarked numbers belong to inactive results. Activity calls are given as the source filed them. Calls follow the shape of the dose curve; as a rule, active = well fitted curve in the direction sought with a large enough effect; inconclusive = small, poorly fitted or top-dose-only effect, or another doubt; inactive = no such curve, though single readings can be large; an effect the other way counts as inactive or inconclusive.

Legend:
[1] = molecular target: Cellular tumor antigen p53 (Homo sapiens) (UniProt P04637); test: Primary qHTS for small molecule compounds that upregulate eGFP-tagged delta133p53alpha (in N-terminal) cells. (AID 2060322); settings: NCI-H358 eGFP-delta133p53alpha fluorescence, 24 h; activation: active compounds read high;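 also: cells pre-induced with doxycycline then dosed without doxycycline; series mostly up to about 56 µM; 0% = DMSO vehicle and 100% = reference activator; nearly all actives have a fitted effect of over 75% in size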
Method in brief: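 NCI-H358 cells pre-induced 24 h with 10 ng/ml doxycycline for eGFP-delta133p53alpha, plated dox-free and exposed 24 h at 37C to titrated compounds. Fixed, Hoechst-stained; gated GFP peak intensity by laser scanning cytometry, normalized to DMSO (0%) and 57.5 uM 5-azacytidine (100%).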

[2] = molecular target: Retinaldehyde dehydrogenase 3 (Homo sapiens) (UniProt P47895); test: qHTS for Inhibitors of the Aldehyde Dehydrogenase Family (ALDH1A3) Primary screen (AID 2061315); also: potency is read from the fitted curve at half-maximal effect

Cellular tumor antigen p53 (Homo sapiens), sequence (P04637 whole entry, looked up): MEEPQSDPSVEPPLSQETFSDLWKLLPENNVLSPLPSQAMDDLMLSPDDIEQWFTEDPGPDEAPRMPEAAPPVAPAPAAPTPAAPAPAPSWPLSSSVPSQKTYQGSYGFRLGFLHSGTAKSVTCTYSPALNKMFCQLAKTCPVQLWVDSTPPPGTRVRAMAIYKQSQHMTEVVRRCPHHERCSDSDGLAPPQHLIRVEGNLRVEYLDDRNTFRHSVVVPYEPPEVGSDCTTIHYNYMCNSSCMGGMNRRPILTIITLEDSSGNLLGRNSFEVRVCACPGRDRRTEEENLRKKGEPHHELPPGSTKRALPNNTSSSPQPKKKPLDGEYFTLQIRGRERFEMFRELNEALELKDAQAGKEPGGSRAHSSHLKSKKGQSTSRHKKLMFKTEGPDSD

SMILES	activation [1]	Potency [2]
CC(O)C1C(=O)N2C(C(=O)O)=C(SC3CNC(C(=O)N(C)C)C3)C(C)C12 (centres undefined)	-0.506% and -5.25%	inactive
C#Cc1cccc(Nc2nc3cc(C(=O)O)ccc3c3cncnc23)c1	8.04%	inactive
Cc1c(CN(C)C(=O)/C=C/c2cnc3c(c2)CCC(=O)N3)oc2ccccc12	8.33%	inactive
CC1CCC2(C(=O)O)CCC3(C)C(=CCC4C5(C)CCC(O)C(C)(CO)C5CCC43C)C2C1(C)O (centres undefined)	-0.893%	inactive
O=C(NCc1cccs1)c1cc2nc(-c3ccco3)cc(C(F)(F)Cl)n2n1	0.477%	inactive
O=c1cc(NCCCN[C@@H]2CCOc3c(Br)cc(Br)cc32)[nH]c2ccsc12	0.477%	inactive
O=C(O)c1cc2cccc([N+](=O)[O-])c2[nH]1	10.3%	inactive
CC1=C2C[C@@]3(C)C(CCC[C@@H]3C)C(O)C2OC1=O (some centres undefined)	-15.3%	inactive
Cc1c2cc(c(C(=O)O)c1C)OC1OC(C(O)C(O)C1O)C(O)C(O)C1OC(O2)C(O)C(O)C1O (centres undefined)	-5.34%	inactive
CCC(Nc1ncnc2nc[nH]c12)c1nc2cccc(F)c2c(=O)n1-c1ccccc1 (centres undefined)	4.46%	inactive
O=C(O)c1cc(O)c2cccc(O)c2c1O[C@@H]1O[C@H](CO)[C@@H](O)[C@H](O)[C@H]1O	-20.5%	6.31 µM (active)
C=C(COC(=O)CC(C)C)C1Cc2cc(C(C)=O)ccc2O1 (centres undefined)	-15.2%	inactive
